For 3 sequences, binding signal results are on record in publication PMC7862700, “An all-to-all approach to the identification of sequence-specific readers for epigenetic DNA modifications on cytosine”.

What all share (assay): DAPPL (digital affinity profiling via proximity ligation, sequencing); 10 mM Tris-HCl pH 7.5, 50 mM NaCl, 1 mM DTT, 4% glycerol, room temperature, 30 min; GST-TFs on glutathione beads, 16-mer random dsDNA library, 0.1% formaldehyde crosslink after washing; high values mean tight binding
Conditions in all cases: protein: recombinant; tags: N-terminal GST; dsDNA, one strand shown

The target of one experiment is ETV5 (Homo sapiens, UniProt P41161 1-510). Summed up: (§1)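 Sequencing on an Illumina NextSeq500 followed washing, crosslinking with 0.1% formaldehyde, proximity ligation (BsaI/T4 ligase, 1 h, 37 °C) and PCR amplification of pools that had been incubated for 30 min at room temperature with 200 nmole of a random double-stranded 16-mer DNA library in Tris/NaCl/DTT/glycerol buffer. Each pool held DNA-barcoded human transcription factors, expressed in yeast as GST fusions and captured on glutathione beads, plus a tag-only sample. Binding signal is a hexamer's read frequency for a factor divided by its frequency in the tag-only sample.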

In another experiment the target is T1, SPDEF (Homo sapiens, UniProt O95238 1-335).
T1 sequence: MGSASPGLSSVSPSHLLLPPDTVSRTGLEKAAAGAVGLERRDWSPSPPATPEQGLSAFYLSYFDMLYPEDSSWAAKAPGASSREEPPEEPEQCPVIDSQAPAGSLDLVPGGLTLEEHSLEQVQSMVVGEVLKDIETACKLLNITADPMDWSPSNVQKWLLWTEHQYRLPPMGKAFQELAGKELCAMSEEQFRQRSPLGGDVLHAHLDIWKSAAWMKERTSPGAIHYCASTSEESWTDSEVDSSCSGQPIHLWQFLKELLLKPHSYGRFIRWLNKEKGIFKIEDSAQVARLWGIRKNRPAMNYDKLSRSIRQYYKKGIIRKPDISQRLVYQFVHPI
The method in brief: as §1

A further experiment deals with ETV6 (Homo sapiens, UniProt P41212 1-452). The method in brief:
as §1

The next experiment concerns the target T2, SPIC (Homo sapiens, UniProt Q8N5J4 1-248).
T2 sequence: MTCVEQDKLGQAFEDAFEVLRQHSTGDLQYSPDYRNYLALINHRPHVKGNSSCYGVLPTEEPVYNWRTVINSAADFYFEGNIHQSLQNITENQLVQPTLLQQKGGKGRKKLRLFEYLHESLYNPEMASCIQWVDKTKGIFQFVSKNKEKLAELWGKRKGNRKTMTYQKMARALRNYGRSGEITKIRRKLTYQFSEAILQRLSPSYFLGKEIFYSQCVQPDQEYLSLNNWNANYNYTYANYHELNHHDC
Summed up: as §1

The target in a further experiment is T3, ELK4 (Homo sapiens, UniProt P28324-2 1-405).
T3 sequence: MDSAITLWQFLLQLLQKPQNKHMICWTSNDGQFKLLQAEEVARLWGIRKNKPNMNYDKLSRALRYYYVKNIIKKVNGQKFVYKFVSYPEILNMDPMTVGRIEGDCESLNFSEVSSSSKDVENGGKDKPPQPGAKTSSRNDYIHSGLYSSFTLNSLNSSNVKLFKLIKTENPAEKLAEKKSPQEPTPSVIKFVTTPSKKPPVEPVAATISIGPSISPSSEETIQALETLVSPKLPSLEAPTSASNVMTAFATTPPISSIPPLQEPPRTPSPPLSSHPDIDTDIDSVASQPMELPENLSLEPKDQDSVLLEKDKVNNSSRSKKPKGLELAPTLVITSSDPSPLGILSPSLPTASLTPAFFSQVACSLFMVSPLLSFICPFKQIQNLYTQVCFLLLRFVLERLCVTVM
Summed up: as §1

The target in the next experiment is T4, ELF3 (Homo sapiens, UniProt P78545 1-371).
T4 sequence: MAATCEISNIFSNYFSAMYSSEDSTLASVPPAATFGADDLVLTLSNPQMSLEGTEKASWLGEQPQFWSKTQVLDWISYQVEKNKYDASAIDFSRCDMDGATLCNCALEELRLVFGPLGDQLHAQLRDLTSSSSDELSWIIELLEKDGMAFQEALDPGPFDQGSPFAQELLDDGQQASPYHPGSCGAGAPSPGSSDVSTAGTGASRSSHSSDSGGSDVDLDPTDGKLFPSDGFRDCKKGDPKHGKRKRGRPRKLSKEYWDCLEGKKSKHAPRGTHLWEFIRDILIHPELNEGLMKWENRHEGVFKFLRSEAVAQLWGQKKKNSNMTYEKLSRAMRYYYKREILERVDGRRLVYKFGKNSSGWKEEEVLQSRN
The method in brief:
as §1

The target in a further experiment is T5, ETV7 (Homo sapiens, UniProt Q9Y603 1-341).
T5 sequence: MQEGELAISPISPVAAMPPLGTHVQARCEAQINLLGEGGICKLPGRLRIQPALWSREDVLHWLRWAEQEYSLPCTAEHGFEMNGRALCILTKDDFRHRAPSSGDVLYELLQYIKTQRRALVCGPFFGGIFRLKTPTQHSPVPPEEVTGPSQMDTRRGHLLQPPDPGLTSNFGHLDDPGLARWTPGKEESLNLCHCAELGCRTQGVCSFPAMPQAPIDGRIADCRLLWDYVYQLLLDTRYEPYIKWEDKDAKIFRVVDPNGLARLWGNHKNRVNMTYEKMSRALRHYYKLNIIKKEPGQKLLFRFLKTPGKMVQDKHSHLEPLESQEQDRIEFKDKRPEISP
The method in brief: as §1

The next experiment deals with T6, ETV3 (Homo sapiens, UniProt P41162-2 1-143).
T6 sequence: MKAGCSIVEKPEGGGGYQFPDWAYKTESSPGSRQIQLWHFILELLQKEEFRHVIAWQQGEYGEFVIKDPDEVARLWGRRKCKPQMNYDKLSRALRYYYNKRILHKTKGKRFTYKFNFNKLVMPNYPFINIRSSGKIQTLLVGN
Summed up:
as §1

Another experiment concerns the target T7, GABPA (Homo sapiens, UniProt Q06546 1-454).
T7 sequence: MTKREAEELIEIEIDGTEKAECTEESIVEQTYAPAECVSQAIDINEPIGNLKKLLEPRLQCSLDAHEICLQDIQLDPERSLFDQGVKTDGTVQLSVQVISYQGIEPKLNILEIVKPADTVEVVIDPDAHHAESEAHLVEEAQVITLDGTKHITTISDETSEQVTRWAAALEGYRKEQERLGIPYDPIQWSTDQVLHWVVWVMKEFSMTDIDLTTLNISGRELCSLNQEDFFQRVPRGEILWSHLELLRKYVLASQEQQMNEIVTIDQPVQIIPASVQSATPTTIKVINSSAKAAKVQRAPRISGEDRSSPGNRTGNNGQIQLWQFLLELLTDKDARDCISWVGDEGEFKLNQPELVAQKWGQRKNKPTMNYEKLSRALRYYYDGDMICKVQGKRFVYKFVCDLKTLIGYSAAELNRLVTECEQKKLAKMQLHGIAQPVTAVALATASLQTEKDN
Summed up: as §1

In a further experiment the target is ELF1 (Homo sapiens, UniProt P32519 1-619). Summed up: as §1
The target of another experiment is T8, EHF (Homo sapiens, UniProt Q9NZC4 1-300).
T8 sequence: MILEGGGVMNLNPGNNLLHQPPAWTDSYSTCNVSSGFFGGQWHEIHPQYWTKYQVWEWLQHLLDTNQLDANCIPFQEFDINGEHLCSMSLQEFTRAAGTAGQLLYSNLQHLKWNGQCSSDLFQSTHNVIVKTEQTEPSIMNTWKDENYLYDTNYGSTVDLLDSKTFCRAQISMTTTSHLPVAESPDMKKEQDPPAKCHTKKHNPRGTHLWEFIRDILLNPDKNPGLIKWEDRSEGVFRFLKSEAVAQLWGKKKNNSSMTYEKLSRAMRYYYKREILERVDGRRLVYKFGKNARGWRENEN
Summed up:
as §1

The next experiment concerns the target ETV1 (Homo sapiens, UniProt P50549 1-477). Summed up:
as §1

In another experiment the target is T9, ERF (Homo sapiens, UniProt P50548 1-548).
T9 sequence: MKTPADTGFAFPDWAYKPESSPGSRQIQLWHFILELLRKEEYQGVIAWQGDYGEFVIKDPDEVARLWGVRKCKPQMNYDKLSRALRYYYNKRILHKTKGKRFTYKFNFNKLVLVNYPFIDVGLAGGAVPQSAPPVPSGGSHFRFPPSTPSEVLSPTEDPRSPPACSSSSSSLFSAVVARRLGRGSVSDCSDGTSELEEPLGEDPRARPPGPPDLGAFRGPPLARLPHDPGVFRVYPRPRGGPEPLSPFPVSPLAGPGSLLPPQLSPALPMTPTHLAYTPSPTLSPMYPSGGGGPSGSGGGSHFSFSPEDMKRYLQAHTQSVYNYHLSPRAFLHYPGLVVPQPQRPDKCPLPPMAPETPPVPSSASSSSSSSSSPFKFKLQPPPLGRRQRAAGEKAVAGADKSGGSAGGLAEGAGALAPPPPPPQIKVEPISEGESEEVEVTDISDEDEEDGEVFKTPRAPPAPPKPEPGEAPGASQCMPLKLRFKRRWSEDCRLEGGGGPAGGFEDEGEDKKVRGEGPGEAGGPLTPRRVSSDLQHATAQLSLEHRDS
Summed up:
as §1

Sequence of ETV5 (P41161 whole entry, the tested form may be a part): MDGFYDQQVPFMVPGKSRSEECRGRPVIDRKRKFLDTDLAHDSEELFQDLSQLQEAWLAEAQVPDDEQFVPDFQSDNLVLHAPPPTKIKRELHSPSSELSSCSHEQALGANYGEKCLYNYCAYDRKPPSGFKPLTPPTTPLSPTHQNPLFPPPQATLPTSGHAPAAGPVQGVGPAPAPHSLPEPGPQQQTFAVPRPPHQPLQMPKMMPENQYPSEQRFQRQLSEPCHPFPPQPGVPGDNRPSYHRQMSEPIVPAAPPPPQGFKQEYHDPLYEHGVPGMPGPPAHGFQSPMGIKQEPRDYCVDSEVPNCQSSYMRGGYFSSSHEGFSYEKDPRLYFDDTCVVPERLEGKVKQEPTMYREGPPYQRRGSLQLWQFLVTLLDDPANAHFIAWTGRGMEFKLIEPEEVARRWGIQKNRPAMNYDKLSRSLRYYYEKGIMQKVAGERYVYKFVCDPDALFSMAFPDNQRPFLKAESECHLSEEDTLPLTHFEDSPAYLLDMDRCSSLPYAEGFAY
Sequence of ETV6 (P41212 whole entry): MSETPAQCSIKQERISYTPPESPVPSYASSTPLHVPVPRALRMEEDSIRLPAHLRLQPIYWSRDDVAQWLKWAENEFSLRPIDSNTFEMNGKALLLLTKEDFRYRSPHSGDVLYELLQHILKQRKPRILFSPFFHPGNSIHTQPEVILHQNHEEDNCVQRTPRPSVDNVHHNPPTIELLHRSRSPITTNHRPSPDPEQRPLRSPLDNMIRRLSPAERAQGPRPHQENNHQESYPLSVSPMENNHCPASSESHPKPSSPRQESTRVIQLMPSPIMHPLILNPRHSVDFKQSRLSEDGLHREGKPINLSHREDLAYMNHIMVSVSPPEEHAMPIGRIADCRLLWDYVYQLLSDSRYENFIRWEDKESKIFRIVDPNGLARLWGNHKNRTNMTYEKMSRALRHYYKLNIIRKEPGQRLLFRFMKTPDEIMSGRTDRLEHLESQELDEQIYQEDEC
Sequence of ELF1 (P32519 whole entry): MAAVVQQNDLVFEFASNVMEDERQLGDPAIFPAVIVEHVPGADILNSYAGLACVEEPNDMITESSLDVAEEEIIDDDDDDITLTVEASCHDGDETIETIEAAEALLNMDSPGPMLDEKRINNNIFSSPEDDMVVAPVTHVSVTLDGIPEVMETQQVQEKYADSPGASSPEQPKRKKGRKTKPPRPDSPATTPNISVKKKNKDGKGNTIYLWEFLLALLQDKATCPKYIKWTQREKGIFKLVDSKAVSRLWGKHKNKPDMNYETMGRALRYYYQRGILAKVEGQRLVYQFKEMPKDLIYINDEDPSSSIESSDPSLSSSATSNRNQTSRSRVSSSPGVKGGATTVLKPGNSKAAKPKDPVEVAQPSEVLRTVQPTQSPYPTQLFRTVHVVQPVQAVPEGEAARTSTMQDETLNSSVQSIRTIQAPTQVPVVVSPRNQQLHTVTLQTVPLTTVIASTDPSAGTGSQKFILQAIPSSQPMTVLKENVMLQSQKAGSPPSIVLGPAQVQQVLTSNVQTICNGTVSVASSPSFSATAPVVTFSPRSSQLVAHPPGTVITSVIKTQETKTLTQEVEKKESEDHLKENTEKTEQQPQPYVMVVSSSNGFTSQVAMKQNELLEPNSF
Sequence of ETV1 (P50549 whole entry): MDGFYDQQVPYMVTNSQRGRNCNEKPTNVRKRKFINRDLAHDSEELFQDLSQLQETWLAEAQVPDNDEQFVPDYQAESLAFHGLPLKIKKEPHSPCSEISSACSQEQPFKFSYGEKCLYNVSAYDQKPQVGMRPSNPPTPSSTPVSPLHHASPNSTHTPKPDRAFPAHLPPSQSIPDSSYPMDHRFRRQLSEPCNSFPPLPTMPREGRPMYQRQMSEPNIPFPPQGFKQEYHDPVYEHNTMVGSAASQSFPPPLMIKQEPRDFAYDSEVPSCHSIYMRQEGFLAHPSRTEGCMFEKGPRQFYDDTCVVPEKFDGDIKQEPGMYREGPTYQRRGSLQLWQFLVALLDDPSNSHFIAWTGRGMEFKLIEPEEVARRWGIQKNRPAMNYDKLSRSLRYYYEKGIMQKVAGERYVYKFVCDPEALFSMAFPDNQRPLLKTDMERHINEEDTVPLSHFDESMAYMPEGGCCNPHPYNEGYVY

In the case of AGTACC, the binding signal in the experiment with ETV5 was 1.04 fold enrichment (6-mer frequency, TF over GST control); with SPDEF, 1.01 fold enrichment (6-mer frequency, TF over GST control); in the experiment with ETV6, 1.04 fold enrichment (6-mer frequency, TF over GST control).
In the case of AAACAG, the binding signal in the experiment with ETV5 is 1.07 fold enrichment (6-mer frequency, TF over GST control); in the experiment with SPIC it was 1.12 fold enrichment (6-mer frequency, TF over GST control); in the experiment with ELK4, 1.04 fold enrichment (6-mer frequency, TF over GST control); with ELF3, 1.01 fold enrichment (6-mer frequency, TF over GST control); with ETV7, 1.04 fold enrichment (6-mer frequency, TF over GST control); with ETV3 it was 1.01 fold enrichment (6-mer frequency, TF over GST control). Moreover, the binding signal in the experiment with ETV6 is 1.03 fold enrichment (6-mer frequency, TF over GST control).
With CATAGC, the binding signal with GABPA was 1.02 fold enrichment (6-mer frequency, TF over GST control); with ELF1, 1.02 fold enrichment (6-mer frequency, TF over GST control); with EHF it was 1.01 fold enrichment (6-mer frequency, TF over GST control); with ETV5 it was 1.01 fold enrichment (6-mer frequency, TF over GST control); in the experiment with ELF3, 1.1 fold enrichment (6-mer frequency, TF over GST control); with ETV1 it was 1.02 fold enrichment (6-mer frequency, TF over GST control). Moreover, the binding signal in the experiment with ERF was 1.07 fold enrichment (6-mer frequency, TF over GST control); with ETV6, 1.02 fold enrichment (6-mer frequency, TF over GST control).
